According to PubChem BioAssay AID1159580 (chemical genetic matrix, 2015):
Values joined by “and” are separate entries in the source; they are usually repeats but may differ in a detail not shown here. Identical values can stand only once. In all, about 5,500 compounds went through this assay and about 2,000 (36%) were called active. Inconclusive results (about 18%) are left out. No stated cut-off is given here; in the data, active means normalized growth mostly below about 0.91 (no sharp cut-off); inconclusive means no clear call, values can overlap the other calls; inactive means mostly above about 0.92. This is one part of the list.

Assay: chemical genetic growth profiling, strain panel (AID 1159580);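 further: tested at 20 µM; growth read once vehicle control cultures reached saturation at 30 °C; 1 = growth at the plate median or of vehicle wells; lower values mean less growth of the strain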
Settings: S. cerevisiae deletion strains, growth OD

Measured: normalized growth

CN(C)CCOC(C)(c1ccccc1)c1ccccn1 (centres undefined)
inactive: locus YAL021C, strain ccr4, active compounds read low 1.03 | locus YAL026C, strain drs2, active compounds read low 1 | locus YAL030W, strain snc1, active compounds read low 0.993 | locus YAL040C, strain CLN3, active compounds read low 0.998 | locus YBL061C, strain skt5, active compounds read low 1 | locus YBR009C, strain hhf1, active compounds read low 1 | locus YBR021W, strain FUR4, active compounds read low 1.01 | locus YBR023C, strain chs3, active compounds read low 1.01 | locus YBR171W, strain sec66, active compounds read low 1 | locus YBR229C, strain ROT2, active compounds read low 1.01 | locus YBR231C, strain swc5, active compounds read low 1 | locus YBR279W, strain paf1, active compounds read low 1.01 | locus YCL011C, strain gbp2, active compounds read low 1 | locus YCL016C, strain dcc1, active compounds read low 1.01 | locus YCL029C, strain bik1, active compounds read low 0.958 | locus YCL061C, strain MRC1 (second series), active compounds read low 1.01 | locus YCL061C, strain MRC1, active compounds read low 1.01 | locus YCL069W, strain vba3, active compounds read low 1.02 | locus YCR088W, strain abp1, active compounds read low 1.02 | locus YDL005C, strain med2, active compounds read low 1.01 | locus YDL035C, strain GPR1, active compounds read low 1.02 | locus YDL040C, strain nat1, active compounds read low 1.01 | locus YDL074C, strain BRE1, active compounds read low 0.977 | locus YDL101C, strain DUN1, active compounds read low 0.989 | locus YDL185W, strain tfp1, active compounds read low 0.953 | locus YDL192W, strain arf1, active compounds read low 0.99 | locus YDR001C, strain nth1, active compounds read low 1.01 | locus YDR069C, strain doa4, active compounds read low 0.975 | locus YDR101C, strain arx1, active compounds read low 0.993 | locus YDR137W, strain rgp1, active compounds read low 0.991 | locus YDR150W, strain NUM1, active compounds read low 1 | locus YDR159W, strain sac3, active compounds read low 0.928 | locus YDR162C, strain NBP2, active compounds read low 0.998 | locus YDR195W, strain ref2 0.995 | locus YDR297W, strain sur2, active compounds read low 0.973 | locus YDR318W, strain mcm21, active compounds read low 0.981 | locus YDR334W, strain swr1, active compounds read low 1.01 | locus YDR335W, strain msn5, active compounds read low 0.985 | locus YDR363W, strain ESC2, active compounds read low 0.994 | locus YDR388W, active compounds read low 0.989 | locus YDR392W, strain spt3, active compounds read low 0.974 | locus YDR502C, strain sam2, active compounds read low 0.998 | locus YEL003W, strain gim4, active compounds read low 1.01 | locus YEL037C, strain rad23, active compounds read low 1.01 | locus YEL061C, strain CIN8 (second series), active compounds read low 1.01 | locus YEL061C, strain CIN8, active compounds read low 0.991 | locus YER002W, strain NOP16, active compounds read low 1 | locus YER015W, strain faa2, active compounds read low 1.01 | locus YER016W, strain bim1, active compounds read low 1.01 | locus YER110C, active compounds read low 0.961 | locus YER111C, strain swi4, active compounds read low 1.02 | locus YER155C, strain BEM2 (second series), active compounds read low 0.99 | locus YER155C, strain BEM2, active compounds read low 0.994 | locus YER167W, strain BCK2, active compounds read low 0.986 | locus YFR010W, strain ubp6, active compounds read low 1.02 | locus YGL078C, strain dbp3, active compounds read low 0.981 | locus YGL086W, strain mad1, active compounds read low 1.01 | locus YGL167C, strain pmr1, active compounds read low 1 | locus YGL173C, strain kem1, active compounds read low 1.03 | locus YGL227W, strain vid30, active compounds read low 0.997 | locus YGL240W, strain doc1, active compounds read low 1 | locus YGL248W, strain PDE1, active compounds read low 0.979 | locus YGL253W, strain hxk2, active compounds read low 1.01 | locus YGR135W, strain pre9, active compounds read low 0.951 | locus YGR229C, strain SMI1, active compounds read low 0.995 | locus YGR252W, strain gcn5, active compounds read low 0.994 | locus YHR013C, strain ard1, active compounds read low 0.986 | locus YHR027C, strain rpn1, active compounds read low 1.01 | locus YHR030C, strain SLT2, active compounds read low 1 and 1.04 | locus YHR079C, strain IRE1 (second series), active compounds read low 0.974 | locus YHR079C, strain IRE1, active compounds read low 1.03 | locus YHR094C, strain hxt1, active compounds read low 0.985 | locus YHR129C, strain ARP1, active compounds read low 1 | locus YHR142W, strain chs7, active compounds read low 1.03 | locus YHR200W, strain rpn10, active compounds read low 0.983 | locus YIL066C, strain RNR3, active compounds read low 0.995 | locus YIL073C, strain SPO22, active compounds read low 0.924 | locus YIL125W, strain kgd1, active compounds read low 0.992 | locus YIR030C, strain dcg1, active compounds read low 0.96 | locus YJL092W, strain hpr5, active compounds read low 1.02 | locus YJL095W, strain BCK1 (second series), active compounds read low 0.983 | locus YJL095W, strain BCK1, active compounds read low 0.955 and 1.03 | locus YJL115W, strain asf1, active compounds read low 1.01 | locus YJL129C, strain trk1, active compounds read low 1.03 | locus YJL134W, strain LCB3, active compounds read low 1 | locus YJL154C, strain vps35, active compounds read low 1.01 | locus YJL164C, strain tpk1, active compounds read low 1.01 | locus YJL166W, strain qcr8, active compounds read low 1 | locus YJL168C, strain set2, active compounds read low 0.991 | locus YJL187C, strain SWE1 (second series), active compounds read low 0.977 | locus YJL187C, strain SWE1, active compounds read low 0.999 | locus YJR043C, strain POL32, active compounds read low 1.04 | locus YJR066W, strain TOR1, active compounds read low 0.941 | locus YJR075W, strain HOC1, active compounds read low 0.974 | locus YKL009W, strain mrt4, active compounds read low 0.954 | locus YKL068W, active compounds read low 0.983 | locus YKL085W, strain MDH1 (second series), active compounds read low 0.971 | locus YKL085W, strain MDH1, active compounds read low 0.971 | locus YKL160W, strain elf1, active compounds read low 0.988 | locus YKR001C, strain vps1, active compounds read low 0.976 | locus YKR026C, strain gcn3, active compounds read low 1 | locus YKR091W, strain srl3, active compounds read low 1.01 | locus YLL001W, strain dnm1, active compounds read low 1.02 | locus YLL026W, active compounds read low 1 | locus YLL041C, strain sdh2, active compounds read low 0.963 | locus YLR027C, strain aat2, active compounds read low 0.997 | locus YLR039C, strain RIC1, active compounds read low 0.989 | locus YLR058C, strain SHM2, active compounds read low 0.993 | locus YLR102C, strain apc9, active compounds read low 0.976 | locus YLR113W, strain HOG1, active compounds read low 1.07 | locus YLR221C, strain rsa3, active compounds read low 1.01 | locus YLR258W, strain gsy2, active compounds read low 0.985 | locus YLR262C, strain YPT6 (second series), active compounds read low 1.05 | locus YLR262C, strain YPT6, active compounds read low 0.939 | locus YLR268W, strain sec22, active compounds read low 0.983 | locus YLR320W, strain mms22, active compounds read low 0.984 | locus YLR330W, strain CHS5, active compounds read low 0.995 | locus YLR342W, strain FKS1 (second series), active compounds read low 1.07 | locus YLR342W, strain FKS1, active compounds read low 1.02 | locus YLR357W, strain rsc2, active compounds read low 1.02 | locus YLR370C, strain arc18, active compounds read low 0.967 | locus YLR371W, strain rom2, active compounds read low 0.97 | locus YLR384C, strain iki3, active compounds read low 0.996 | locus YLR418C, strain cdc73, active compounds read low 0.98 | locus YML016C, strain PPZ1, active compounds read low 1 | locus YML032C, strain rad52, active compounds read low 0.997 | locus YML120C, strain ndi1, active compounds read low 0.995 | locus YML124C, strain tub3, active compounds read low 0.985 | locus YMR058W, strain fet3, active compounds read low 1.03 | locus YMR078C, strain ctf18, active compounds read low 0.963 | locus YMR125W, strain sto1, active compounds read low 1 | locus YMR129W, active compounds read low 0.982 | locus YMR205C, strain PFK2, active compounds read low 0.992 | locus YMR223W, strain ubp8, active compounds read low 0.966 | locus YMR231W, strain pep5, active compounds read low 1.01 | locus YMR263W, strain SAP30, active compounds read low 0.991 | locus YMR307W, strain GAS1, active compounds read low 1.04 and 0.992 | locus YNL067W, strain RPL9B, active compounds read low 0.967 | locus YNL071W, strain lat1, active compounds read low 1.01 | locus YNL175C, strain NOP13, active compounds read low 0.992 | locus YNL183C, strain NPR1, active compounds read low 1 | locus YNL197C, strain WHI3, active compounds read low 0.982 | locus YNL209W, strain ssb2, active compounds read low 1.02 | locus YNL224C, strain SQS1, active compounds read low 1 | locus YNL233W, strain BNI4, active compounds read low 0.986 | locus YNL248C, strain rpa49, active compounds read low 1.04 | locus YNL250W, strain rad50, active compounds read low 0.984 | locus YNL271C, strain bni1, active compounds read low 0.987 | locus YNL298W, strain CLA4, active compounds read low 0.989 | locus YNL307C, strain MCK1, active compounds read low 0.983 | locus YNL322C, strain KRE1 (second series), active compounds read low 1.01 | locus YNL322C, strain KRE1, active compounds read low 0.994 | locus YNR049C, strain mso1, active compounds read low 0.962 | locus YNR052C, strain pop2, active compounds read low 0.977 | locus YOL012C, strain htz1 0.665 | locus YOL147C, strain pex11, active compounds read low 0.984 | locus YOR001W, strain rrp6, active compounds read low 1.03 | locus YOR061W, strain CKA2, active compounds read low 0.996 | locus YOR069W, strain VPS5, active compounds read low 0.999 | locus YOR070C, strain gyp1, active compounds read low 1 | locus YOR080W, strain dia2, active compounds read low 1.01 | locus YOR083W, strain WHI5 (second series), active compounds read low 0.984 | locus YOR083W, strain WHI5, active compounds read low 0.973 | locus YOR106W, strain vam3, active compounds read low 1.02 | locus YOR136W, strain idh2, active compounds read low 0.983 | locus YOR144C, strain elg1, active compounds read low 0.993 | locus YOR184W, strain ser1, active compounds read low 0.959 | locus YOR231W, strain MKK1, active compounds read low 1.07 | locus YOR265W, strain rbl2, active compounds read low 0.999 | locus YOR270C, strain vph1, active compounds read low 1.07 | locus YOR290C, strain snf2, active compounds read low 1.01 | locus YOR316C, strain cot1, active compounds read low 0.975 | locus YPL051W, strain arl3, active compounds read low 1 | locus YPL055C, strain LGE1, active compounds read low 0.992 and 1.03 | locus YPL078C, strain atp4, active compounds read low 1 | locus YPL106C, strain sse1, active compounds read low 0.98 | locus YPL240C, strain hsp82, active compounds read low 0.977 | locus YPL241C, strain CIN2, active compounds read low 0.999 | locus YPL256C, strain CLN2, active compounds read low 1.03 | locus YPR119W, strain clb2, active compounds read low 0.98 | locus YPR141C, strain kar3, active compounds read low 0.971 | locus YPR163C, strain tif3, active compounds read low 0.977 | locus YPR167C, strain met16, active compounds read low 0.98 | strain wtn01, active compounds read low 0.996
